Measurements published in PubChem BioAssay AID2642 (Johns Hopkins Ion Channel Center, 2010).
Hit rate of the full screen: of about 310,000 compounds, about 3,900 (1.3%) were called active.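 How the source made its calls: active means compounds whose thallium flux B-score, printed positive for inhibition, exceeds three library SD while starting fluorescence stays within three; inactive means the rest.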 This excerpt belongs to a sample that is enriched for actives.

What follows are compounds tested against Potassium voltage-gated channel subfamily KQT member 1 (Homo sapiens) (UniProt P51787) (assay: inhibitors of human KCNQ1 channel, primary screen, cell-based, thallium flux, high-throughput (AID 2642;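 further: channel opened by potassium depolarization with thallium stimulus after 20 min compound exposure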)). Conditions: CHO-K1 KCNQ1, FluxOR thallium flux fluorescence, at 10 µM; active compounds read high.
Chain of Potassium voltage-gated channel subfamily KQT member 1 (Homo sapiens) (P51787 whole entry, looked up): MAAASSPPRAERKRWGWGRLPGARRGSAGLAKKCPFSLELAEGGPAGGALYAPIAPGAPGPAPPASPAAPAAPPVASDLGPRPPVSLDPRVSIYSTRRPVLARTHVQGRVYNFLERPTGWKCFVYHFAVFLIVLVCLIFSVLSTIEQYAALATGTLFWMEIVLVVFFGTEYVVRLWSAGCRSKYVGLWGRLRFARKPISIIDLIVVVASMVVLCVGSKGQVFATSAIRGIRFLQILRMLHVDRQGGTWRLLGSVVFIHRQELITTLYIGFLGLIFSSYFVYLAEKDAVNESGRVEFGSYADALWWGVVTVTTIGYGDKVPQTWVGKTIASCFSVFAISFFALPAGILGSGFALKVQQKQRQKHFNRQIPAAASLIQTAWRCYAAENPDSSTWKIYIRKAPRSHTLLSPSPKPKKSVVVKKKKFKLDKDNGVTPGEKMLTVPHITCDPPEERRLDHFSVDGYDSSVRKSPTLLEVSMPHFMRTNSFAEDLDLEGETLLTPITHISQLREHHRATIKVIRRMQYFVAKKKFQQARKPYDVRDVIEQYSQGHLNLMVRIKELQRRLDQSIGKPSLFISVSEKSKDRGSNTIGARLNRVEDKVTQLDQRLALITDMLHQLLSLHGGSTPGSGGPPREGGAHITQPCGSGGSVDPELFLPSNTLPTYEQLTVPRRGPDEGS

B-score, active:
O=C(COC(=O)[C@H](Cc1ccccc1)NC(=O)c1cccs1)Nc1cc(F)ccc1F 6, Cc1cccc(N2CCN(C(c3ccccc3)c3nnnn3CC3CCCO3)CC2)c1C (centres undefined) 6, COc1ccc(C(CNC(=O)c2cccc(NS(=O)(=O)c3ccc(C)c(F)c3)c2)N2CCCC2)cc1 (centres undefined) 8, CC(=O)N(C1=C(Cl)C(=O)c2ccccc2C1=O)c1ccc(C(=O)O)cc1 17, CCc1ccc(-c2cc(C(=O)NCc3ccco3)c3ccccc3n2)s1 6, CN(C)C(=O)c1ccc2c(c1)C1C3CCC(C3)C1C(c1ccccc1)N2 (centres undefined) 6, C=CCSc1nsc(NC(=O)Nc2cccc(C(C)=O)c2)n1 12, CCOC(=O)N1CCN(C(=O)C2CCN(c3ncnc4c3sc3cccc(F)c34)CC2)CC1 6, Cn1nc(-c2ccccc2)c(CSc2cccc(Cl)c2)c1Cl 6, CC(/C=C/c1ccccc1)=N\NC(=O)C1CC1(C)c1ccccc1 (centres undefined) 9

B-score, inactive:
NC1=NC2(CCCCC2)N(c2ccc(F)cc2F)C(N)=N1, CC1c2nc3ccccc3n2C(CC(=O)NCCCN2CCOCC2)C(=O)N1Cc1ccccc1 (centres undefined), CCOc1ccc(CCNC(=O)COC(=O)CCS(=O)(=O)c2ccc(C)cc2)cc1OCC, CC(=O)NCc1ccc(S(=O)(=O)NC2CCN(Cc3ccccc3)CC2)cc1, CCOC(=O)CN(C(=O)COc1nc(C)cc(C)c1C#N)c1ccc(Cl)cc1, COc1ccc(-c2nn(-c3ccccc3)cc2C(=O)Nc2nc(CC(C)=O)ns2)cc1, COc1ccccc1N1N=C(c2cccs2)CC1c1ccccc1 (centres undefined), CCN(Cc1nc2ccccc2c(=O)[nH]1)Cc1cc(=O)oc2cc(C)c(C)cc12, CC(C(=O)Nc1ccc(O)c(C(=O)O)c1)N1C(=O)/C(=C/c2cccs2)SC1=S (centres undefined), COC1=CCC2([N+](=O)[O-])CN(CC(=O)O)CC1([N+](=O)[O-])C2 (centres undefined), CC(C)(C)c1ccc(/C=C/C(=O)NC2CCS(=O)(=O)C2)cc1 (centres undefined), COc1ccc(C(=O)C2CCCN(Cc3ccc4nonc4c3)C2)c(C)c1 (centres undefined), COc1ccc(N2CC(C(=O)N[C@@H](C)C(=O)N3CCCCC3)CC2=O)cc1 (some centres undefined), O=C(CC1C(=O)NCCN1Cc1ccc(-c2ccccc2)cc1)NCc1ccncc1 (centres undefined), CC1CN(C(=S)Nc2ccc(Br)cc2Cl)CC(C)O1 (centres undefined), COc1cc(CN2CCNC(=O)C2CC(=O)NCCc2ncccc2C)cc(OC)c1 (centres undefined), Fc1cccc(Cl)c1CSc1ccc(-c2ccco2)nn1, CC(C)C[C@H](NC(=O)N1CCn2c1nc1ccccc12)C(=O)NC1CC1, CCOc1ccc(NC(=O)COc2ccc(C(=O)N3CCC(C(N)=O)CC3)cc2OC)cc1, Cc1cc([N+](=O)[O-])ccc1NC1CCCC1, CC(=O)Nc1c2c(nn1-c1cccc(C)c1)CSC2, COc1ccc(S(=O)(=O)NCCCc2ccccc2)cc1, CC(C)(C)C(=O)N(Cc1ccccc1)c1ccccn1, OC(COc1cccc2ccccc12)CN1CCN(c2ccccn2)CC1 (centres undefined), CC(Nc1ccccc1)c1cccnc1 (centres undefined), O=C(NCCN1CCOCC1)/C(=C/c1ccc(F)cc1)NC(=O)c1ccccc1, O=C(CSc1nnc(SCc2ccc(F)cc2)s1)Nc1ccc(C(=O)O)cc1, CCCOc1cccc(C(=O)Nc2ccccc2C(=O)N2CCN(C)CC2)c1, CC1=C(C(N)=O)C(c2sccc2C)n2nnnc2N1 (centres undefined), CC1=NN(C(C)C)C(=O)C1, Cc1ccc(-n2ncc3c2CCCC3NC(=O)c2cnccn2)cc1C (centres undefined), CCCCc1ccc(NC(=O)NCc2cccnc2)cc1, CC(=O)c1ccc(-c2ccc(Cn3c(C)nc4cc(N)c(C)nc43)cc2)cc1, CCOc1ccc(S(=O)(=O)N2CCN(C(=S)NCC3CCCO3)CC2)cc1 (centres undefined), CCC(C)C(NC(=O)C1CCC(=O)N1C(=O)OCc1ccccc1)C(=O)NC(C(=O)N1CCCC1C(N)=O)C(C)CC (centres undefined), COc1cccc(NC(=O)CCNS(=O)(=O)c2ccc3c(c2)oc(=O)n3C)c1, C=CCn1c(Cn2nnc3ccccc32)nnc1SCC(=O)N/N=C/c1cc(Br)cc(OC)c1O, CCOC(=O)CCc1c(C)c(C#N)c2[nH]c3ccccc3n2c1=O, COC(=O)c1cccc(N(C(=O)CNC(=O)c2cccs2)C(C(=O)NCC2CCCO2)c2ccc(OC)c(OC)c2)c1 (centres undefined)
